Rows were chosen to be rich in hits. Some 2.6% of all compounds tested hit in one or more screens of this group.
Cruzain inh Det – inhibitors of Trypanosoma cruzi cruzain with detergent; purified cruzain, Z-FR-AMC fluorescence, 0.01% Triton; Potency, µM, usual class: inhibitors; 200,000 compounds, 0.43% hits; further: nearly all actives have a fitted effect of over 40% in size
Target sequence (P25779 123-467 limits assumed): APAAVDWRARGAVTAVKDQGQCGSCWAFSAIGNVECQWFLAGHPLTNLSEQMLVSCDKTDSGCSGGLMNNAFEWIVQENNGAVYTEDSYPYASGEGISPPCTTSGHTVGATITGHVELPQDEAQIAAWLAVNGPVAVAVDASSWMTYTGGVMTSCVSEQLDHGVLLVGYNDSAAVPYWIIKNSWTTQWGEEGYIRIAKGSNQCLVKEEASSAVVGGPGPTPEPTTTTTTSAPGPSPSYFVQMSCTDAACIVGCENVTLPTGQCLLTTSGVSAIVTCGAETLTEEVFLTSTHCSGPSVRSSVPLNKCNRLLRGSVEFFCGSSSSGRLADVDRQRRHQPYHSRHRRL
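Detergent-containing run (0.01% Triton X-100) in acetate buffer pH 5.5 with 5 mM DTT: enzyme at 1.5 nM final, 15 min compound preincubation at room temperature, then 2 uM Z-FR-AMC substrate. Activity taken as 60 s fluorescence increase at 360/450 nm.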
Cruzain noTriton – cruzain (T. cruzi) inhibition without detergent; Potency, µM, hits mostly inhibitors; P25779; 200,000 compounds, 2.3% hits; purified cruzain, Z-FR-AMC fluorescence, no detergent; further: nearly all actives have a fitted effect of over 40% in size
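Purified cruzain at 1.5 nM, pre-incubated 15 min with compound at room temperature in 100 mM sodium acetate pH 5.5, 5 mM DTT, 0.00005% Triton X-100. Reaction started with 2 uM Z-FR-AMC; AMC fluorescence increase over 60 s gives rate.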
Each line names hits and unclear results; the compound was inactive in the other large screens. The call rests on the fitted dose curve; in most records, active means well fitted curve in the direction sought with a large enough effect; inconclusive means small, poorly fitted or top-dose-only effect, or another doubt; inactive means no such curve, though single readings can be large; an effect the other way counts as inactive or inconclusive.

CCC(CO)NC(=O)[C@@H]1C=C2c3cccc4[nH]cc(c34)C[C@H]2N(C)C1 (stereo partly drawn)	Cruzain noTriton inconclusive
Nc1ccc(O)c(-c2nc3ccccc3s2)c1	Cruzain noTriton 3.2µM
Cc1nn(-c2ccccc2)c(Cl)c1/C=C1\SC(=S)N(C)C1=O	none
Cn1c(C(=O)NCc2cccc(F)c2)cc2cc(S(=O)(=O)N3CCCCC3)ccc21	Cruzain noTriton inconclusive
Cc1sc2nc(CN3CCCCC3)nc(Cl)c2c1C	none
Nc1c(C(=O)c2ccccc2)sc(Nc2ccccc2)c1S(=O)(=O)c1ccccc1	Cruzain noTriton 7.9µM
CCOC(=O)c1sc2ccccc2c1S(=O)(=O)N1CCN(c2ccccc2F)CC1	none
O=C1OCCN1C(=O)[C@H]1[C@H](c2ccc([N+](=O)[O-])cc2)C(c2ccccc2)=NN1c1ccc(Br)cc1	Cruzain noTriton 14.1µM
Cc1ccc(NC(=O)CSc2nc(-c3ccc(C(C)(C)C)cc3)nc3cc(=O)[nH]n23)cc1C	Cruzain noTriton 4µM
Cc1cc(C)nc(SCc2cc(=O)c(OC(=O)c3ccco3)co2)n1	Cruzain inh Det 25µM, Cruzain noTriton inconclusive
COc1ccccc1[C@H]1C(c2ccc(F)cc2)=NN(c2ccccc2)[C@@H]1CO	Cruzain noTriton 31.6µM
Cc1ccc(-c2nn(CC(=O)Nc3cccc(C(F)(F)F)c3)c(=O)c3ccccc23)cc1	none
Cc1ccn2cc(CCNS(=O)(=O)c3ccc(F)c(C(F)(F)F)c3)nc2c1	Cruzain noTriton 25µM
O=c1cc(-c2ccccc2)c2ccc(O)c(CN3CCCCC3)c2o1	Cruzain noTriton inconclusive
COc1ccc(-c2cc(=O)c3c(O)cc(O)c(-c4cc(-c5cc(=O)c6c(O)cc(O)cc6o5)ccc4OC)c3o2)cc1	none
O=C(NCCc1c[nH]c2ccccc12)C(=O)NCC1OCCCN1S(=O)(=O)c1ccccc1 (stereo not drawn)	Cruzain noTriton 25µM
CCOC(=O)c1cc(-c2ccccc2)sc1NC(=O)CC(C)C	none
CN(C)c1ncc2nc(-c3cn(C)c4ccccc34)c(=O)n(C[C@H]3CCCO3)c2n1	none
CC(C)NC(=S)N=Nc1c(O)[nH]c2ccc(C(C)C)cc12	none
O=C(Nc1ccccc1)c1ccc(OC(=O)c2cc3ccccc3o2)cc1	Cruzain noTriton 13µM
COc1ccc(/C=C2\SC(=S)N(NC(=O)c3csc4c3CCCC4)C2=O)cc1	Cruzain noTriton 7.9µM
Nc1c(C(=O)NCc2ccc(Cl)cc2)sc2nc(-c3ccc(F)cc3)ccc12	Cruzain inh Det 12.6µM, Cruzain noTriton 10µM
COc1cc(/C=c2\sc3n(c2=O)C(c2ccccc2)C(c2ccccc2)=NN=3)ccc1O (stereo not drawn)	Cruzain noTriton 16µM
CN(C)c1ncc2nc(-c3ccc(Cl)cc3)c(=O)n(-c3ccccc3)c2n1	none
CCOc1ccccc1-n1nnnc1SCC(=O)Nc1cc2oc3ccccc3c2cc1OC	Cruzain noTriton 7.9µM
Cc1c(Cl)cccc1NC(=O)CCn1nc(C)c2c(C)n(-c3ccccc3)nc2c1=O	none
CCSc1nnc([C@H](Cc2ccccc2)NC(=O)OC(C)(C)C)o1	none
CC1Cc2ccccc2N1C(=O)CSc1ccccc1 (stereo not drawn)	none
Cc1cccc(N2CCN(C(=O)c3cn(CC(C)C)c(=O)c4c3c3ccccc3n4C)CC2)c1C	none
N#CCCn1cnc2c1NC=NC2Cl (stereo not drawn)	none
Cn1cccc1C(=O)N1CCC[C@@]2(CCN(c3ccccc3)C2)C1	Cruzain noTriton inconclusive
CC1CCN(c2cc(N3CCC(C)CC3)c([N+](=O)[O-])cc2/C=C(\C#N)c2nn(-c3ccccc3)c(N)c2C#N)CC1	Cruzain noTriton 2µM
CCOC(=O)c1c(C)c(-c2ccccc2)n(CC(=O)Nc2cc(C)cc(C)c2)c1C	none
COCCn1c(=O)cnc2cnc(N3CCN(C)CC3)nc21	Cruzain noTriton inconclusive
CCCOc1ccc(CNC(=O)C2CCN(c3nc4ccccc4nc3C(F)(F)F)CC2)cc1	none
COc1ccc(NC(=O)c2cc(C(C)=O)n3ccccc23)cc1	none
O=C(Cc1ccccc1)Nc1nnc(-c2cccs2)s1	Cruzain noTriton 25µM
COc1ccc(S(=O)(=O)NCc2ccc3c(c2)CCN3C(C)=O)cc1OC	none
Cc1ccc2nc(Cl)c3cc(C(=O)NC4CCC(C)CC4)sc3c2c1 (stereo not drawn)	none
O=C(Nc1ccc2oc(-c3cccc4ccccc34)nc2c1)c1ncn[nH]1	Cruzain noTriton inconclusive
COc1ccc(NC(=O)C2(c3ccc(NC(=O)c4ccc(C)cc4)cc3)CCCC2)cc1	Cruzain noTriton 6.3µM
Cc1cccc2sc(N)nc12	none
Cc1cccc(C)c1NC(=O)COC(=O)c1ccc(N2CCCC2)c([N+](=O)[O-])c1	Cruzain noTriton 10µM
CCOCCCNC(=O)c1cc2c(=O)n(C)c3ccccc3c2n1C	none
Cc1cc(C(=O)CN2C(=O)NC3(CCCc4ccccc43)C2=O)c(C)n1Cc1ccco1 (stereo not drawn)	Cruzain noTriton inconclusive
COc1ccc(NC(=O)c2csc3c2CCCC3)cc1	none
Cc1ccc(C(=O)c2c(C)oc3c2C(=O)C(=O)c2ccccc2-3)cc1	Cruzain noTriton inconclusive
Cc1cc(C)c(NC(=O)Cn2c(=O)n(CCC(=O)NCc3ccccc3Cl)c(=O)c3sccc32)c(C)c1	none
CCOC(=O)c1c(C)n(Cc2ccco2)c2ccc(OC)cc12	none
Cc1cc(C)c(Cn2c(C(O)c3ccccc3)nc3ccccc32)c(C)c1 (stereo not drawn)	Cruzain noTriton inconclusive
CCCCn1c(Nc2ccccc2)nc2ccccc21	none
Oc1c(C(Nc2nc3ccccc3s2)c2ccco2)ccc2cccnc12 (stereo not drawn)	Cruzain noTriton 7.9µM
O=S(=O)(c1ccc(Cl)cc1)c1nc(-c2ccccc2Br)oc1N1CCOCC1	none
COc1ccc(/C=C/C(=O)Nc2cc(C)nn2-c2nc3ccccc3[nH]2)cc1	Cruzain noTriton inconclusive
c1csc(Cc2nn3c(-c4n[nH]c5c4CCC5)nnc3s2)c1	Cruzain noTriton inconclusive
O=C(Cn1c(=O)n(Cc2ccco2)c(=O)c2sc3ccccc3c21)Nc1ccccc1C(F)(F)F	none
C=CCc1ccccc1OCCSc1nc(-c2cccs2)nc2cc(=O)[nH]n12	Cruzain noTriton 7.9µM
Cc1ccc(-c2cc3nc(-c4ccccc4)cc(N4CCOCC4)n3n2)cc1	Cruzain noTriton inconclusive
CCOc1ccc(CCNC(=O)CCCn2nc(C)c3sc4ccccc4c3c2=O)cc1	Cruzain noTriton inconclusive
O=C(CSc1nc2ccccc2o1)Nc1nc(-c2ccccc2)c(-c2ccccc2)s1	Cruzain noTriton 12.6µM
Cc1cc(OCc2ccc(C(=O)n3cccn3)o2)ccc1Cl	Cruzain inh Det 7.9µM, Cruzain noTriton inconclusive
Cc1cccc(OCC(=O)NCc2ccc3c(c2)CCN3C(=O)c2ccc(Cl)cc2)c1	none
CCS(=O)(=O)N1CCc2cc(C(=O)NC(C)c3ccccc3)ccc21 (stereo not drawn)	none
CCN(CCCNC(=O)c1cc2cc3ccc(OC)cc3nc2s1)c1ccccc1	Cruzain inh Det 20µM, Cruzain noTriton 32µM
COc1ccccc1C(=O)Nc1cccc(C(=O)OCc2cc(=O)n3nc(C)sc3n2)c1	none
Oc1ccc(N=C/C=C/c2cccc(Br)c2)cc1-c1nc2ccccc2s1	Cruzain noTriton 20µM
CCCCNc1sc(S(=O)(=O)CCC)nc1S(=O)(=O)c1ccc(C)cc1	none
Cc1ccc(NC(=O)C2CCN(S(=O)(=O)c3ccc4c(c3)CCCN4C(=O)C3CCC3)CC2)cc1	none
COc1ccc2cc3cc(C(=O)NCCc4ccc(OC)c(OC)c4)oc3nc2c1	Cruzain noTriton inconclusive
N#Cc1c(-c2ccc(C(F)(F)F)cc2)cc(-c2ccccc2)[nH]c1=S	none

From PubChem BioAssay
